Data on 40 compounds can be found in PubChem BioAssay (NCATS).

Each structure is given as a SMILES string. Inconclusive results are not listed. The source made the active and inactive calls. The call rests on the fitted dose curve; in most records, active means well fitted inhibition curve with a large enough effect; inconclusive means small, poorly fitted or top-dose-only effect; inactive means no such curve, though single readings can be large or run the other way.
On the % scale 0 is the no-effect control and ±100 the full control effect.

This experiment concerns the target Endonuclease 4 (Escherichia coli (strain K12)) (UniProt P0A6C1). As to the kind of experiment: Counterscreen for APE1 Inhibitors: qHTS Validation Assay for Inhibitors of Endonuclease IV (AID 1708). To be noted: E. coli endonuclease IV, DNA cleavage fluorescence; series mostly up to 57.1 µM; activity change, negative = inhibition: at the top concentration. The source says: Assay Provider: David M. Wilson, III, National Institute on Aging, NIH
Screening Center PI: Austin, C.P.
Screening Center: NIH Chemical Genomics Center [NCGC]
Escherichia coli endonuclease IV (Endo IV) is the key member of the AP endonuclease superfamily that catalyzes the cleavage of damaged DNA backbone immediately 5' of an AP site. E. coli EndoIV has the same functional activities as human APE1 but has no sequence or structural homology to the human protein. Herein, we utilize E. coli EndoIV to counter screen compound libraries as part of a high-throughput campaign for APE1 inhibitor identification. A concentration-response screen of the LOPAC1280 collection was performed under experimental conditions identical to those used in the APE1 screen.
Inhibition of APE1 activity was screened by utilizing double-stranded short substrate containing tetrahydrofuran (THF) abasic site labeled with rhodamine-type fluorophore (TAMRA) at the 5'-end and with non-fluorescent Black Hole Quencher-2 (BHQ-2) at the opposing 3'-end. An increase in the fluorescence intensity due to incision of the abasic site by APE1 was used to measure the enzyme activity.
Buffer: 50 mM Tris-HCl (pH 7.5) containing 50mM NaCl, 2 mM MgCl2, 1 mM DTT and 0.01% Tween-20.
Buffer in columns 3 and 4 as negative control (no enzyme).
Substrate: 50 nM final concentration of TAMRA/BHQ-2 substrate dispensed throughout the plate.
Enzyme: 2 nM E. coli EndoIV final concentration in columns 1, 2, 5-48. Column 1 is neutral (100% activity).
Control: Pintool transfer of control inhibitor NSC-13755 to column 2 of all assay plates. Two-fold, 16 pt dilution in duplicate to produce final concentrations in the 5.75 uM - 0.175 nM range.
Three uL of enzyme were dispensed to 1536-well Greiner black solid bottom plates. Compounds (23 nL) were transferred via Kalypsys pintool. The plates were incubated for 15 min at room temperature, and then 1 uL of substrate solution was added to start the reaction. The plates were immediately transferred into ViewLux High-throughput CCD imager (Perkin-Elmer) in order to measure the reaction progress in kinetic mode (three reads every 60 seconds) using 525 nm excitation and 598 nm emission fluorescence protocol. The fluorescence intensity difference between the third and the first time points was used to compute reaction progress.
With `COc1ccc(/C=C/C(=O)Nc2ccccc2C(=O)O)cc1OC`, the “activity change, negative = inhibition” value is -8.84% (inactive).

In the case of `CCN1/C(=C/C(C)=O)Sc2ccc(OC)cc21`, the “activity change, negative = inhibition” value was -9.48% (inactive). In the case of `Ic1ccc(N2CCN(Cc3c[nH]c4ncccc34)CC2)cc1` it was -8.27% (inactive); in that of `CNCC[C@H](Oc1ccc(C(F)(F)F)cc1)c1ccccc1`, -8.59% (inactive). In the case of `O=C(O)c1cc(=O)c2c(Cl)cc(Cl)cc2[nH]1` it was -9.88% (inactive); in that of `O=C(O)c1cc(=O)c2ccccc2[nH]1`, -8.03% (inactive). Then `O=c1[nH]c2cc([N+](=O)[O-])c([N+](=O)[O-])cc2[nH]c1=O`, with -8.35% (inactive); and `Fc1ccc(C(OCCCc2cnc[nH]2)c2ccc(F)cc2)cc1`, with -4.26% (inactive); and `CN1CCc2ccccc2Cc2[nH]c3ccccc3c2CC1`, with -7.95% (inactive). With `O=Nc1ccc2oc(=O)ccc2c1`, the “activity change, negative = inhibition” value was -6.67% (inactive).

As for `CN1CCC[C@H]1c1cccnc1`, the “activity change, negative = inhibition” value is -7.31% (inactive).

Turning to `C=CC(N)CCC(=O)O` (stereo not given), the “activity change, negative = inhibition” value is 48.2% (inactive). Regarding `O=c1[nH]c2ccccc2n1CCCN1CCN(C(c2ccccc2)c2ccccc2)CC1`, the “activity change, negative = inhibition” value was -7.07% (inactive). Then `COc1cccc(OC)c1OCCNCC1COc2ccccc2O1` (stereo not given), with -8.03% (inactive); and `NCCCS(=O)(=O)O`, with -6.59% (inactive). For `N.N.O=C(O)C1(C(=O)O)CCC1.[Pt]`, the “activity change, negative = inhibition” value is 4.66% (inactive). Then `NCCNC(=O)c1ncsc1-c1cccc(F)c1`, with -4.9% (inactive); and `NC(CCCP(=O)(O)O)C(=O)O` (stereo not given), with -6.27% (inactive); and `Oc1cc(O)cc(/C=C/c2ccc(O)c(O)c2)c1`, with 58.4% (inactive). In the case of `C[C@@H](CN1CCC(Cc2ccccc2)CC1)[C@@H](O)c1ccc(O)cc1` it was -8.03% (inactive). Consider `COc1cc(C(O)CO)ccc1OS(=O)(=O)O` (stereo not given), for which the “activity change, negative = inhibition” value was -9.72% (inactive). On to `O=C(c1cc(O)c(O)c([N+](=O)[O-])c1)c1ccccc1F`, for which the “activity change, negative = inhibition” value was 8.11% (inactive). Then `CC(C)(C)c1ccc(S(=O)(=O)/C=C/C#N)cc1`, with -6.59% (inactive); and `O=C(O)[C@@H]1C[C@H](C(=O)O)N1`, with -8.59% (inactive). In the case of `N#C/C(=C\c1ccc(O)c(O)c1)C(=O)c1ccc(O)c(O)c1` it was -93.6% (inactive); in that of `CN(C)CCC(c1ccc(Cl)cc1)c1ccccn1` (stereo not given), -3.78% (inactive). Then `NC(=O)C(=O)O`, with -4.9% (inactive). `O=C(Nc1ccccc1)c1cc([N+](=O)[O-])ccc1Cl`: the “activity change, negative = inhibition” value is -6.27% (inactive).

Take `CC12C(=O)OC(=O)C1(C)C1CCC2O1` (stereo not given): the “activity change, negative = inhibition” value is -8.76% (inactive).

As for `CC(COc1ccc(/C=C/c2ccccc2)cc1)[N+](C)(C)C` (stereo not given), the “activity change, negative = inhibition” value was 42.6% (inactive). In the case of `CCCCCCCCCCCCCCCC(=O)NCC(COP(=O)([O-])OCC[N+](C)(C)C)OCC` (stereo not given) it was -3.78% (inactive); in that of `CCCCC/C=C\CC(O)/C=C/c1cccc(CC(O)CCCCO)n1` (stereo not given), 49.5% (inactive). On to `N#C/C(=C\c1c[nH]c2ccccc12)C(=O)c1ccc(O)c(O)c1`, for which the “activity change, negative = inhibition” value was 34.2% (inactive). In the case of `NO` it was -5.14% (inactive); in that of `Cc1ccc(C(=O)O[C@H](C(=O)O)[C@@H](OC(=O)c2ccc(C)cc2)C(=O)O)cc1` (tested in a mixture with another compound), -9.24% (inactive); in that of `Cn1c(=O)c2[nH]c(-c3ccccc3)nc2n(C)c1=O`, -12.1% (inactive). For `NCCSSCCN`, the “activity change, negative = inhibition” value is -7.47% (inactive).

As to `COC1=C(OC)C(=O)c2ccccc2C1=O`, the “activity change, negative = inhibition” value was -4.1% (inactive). For `O=C(O)CNC(=O)C(CS)Cc1ccccc1` (stereo not given), the “activity change, negative = inhibition” value is -6.27% (inactive). Then `O=C1NC(O)=NC1(c1ccccc1)c1ccccc1`, with -11% (inactive).
